High-throughput results (PubChem BioAssay)
Arbovirus anti: arbovirus infection inhibition; arbovirus infection cell-based antiviral screen; inhibition, % at 10 µM; hit rate 0.37% among 200,000; AID 1251; in the data active means inhibition above about 30%
CHOP inhibitor: inhibitors of CHOP induction in ER stress response. CHO-K1 CHOP-promoter luciferase, tunicamycin-induced, 15-18 h. inhibition, % at 10 µM. hit rate 3.8% among 220,000;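 active means compounds that reduced the stress-induced luciferase reporter signal by more than about 70% of percent inhibition, limit read from the data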;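 further: 0% = tunicamycin plus vehicle and 100% = wells without tunicamycin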
WT yeast gro inh: growth inhibition of WT yeast, mitochondrial fusion screen; mitochondrial fusion phenotypic screen, WT strain; inhibition, % at 10 µM; hit rate 2.1% among 190,000; AID 1362; in the data active means inhibition above about 58%; tested in S. cerevisiae
Lmaj promast: reduces viability of Leishmania major promastigotes. resazurin fluorescence viability. inhibition, % at 10 µM. hit rate 9% among 200,000; in the data active means inhibition above about 50%;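 further: promastigotes grown with compound for 44 hours at 28 °C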
* hit, by the source's call; . = no result given. Only some compounds are listed: those with a hit (about 12% of all), similar ones and a draw of the others.

SMILES	Arbovirus anti	CHOP inhibitor	WT yeast gro inh	Lmaj promast
Cc1ccc(N2C(=O)C3C4C=CC(CNC(=S)N5CCN(c6cccc(C)c6)C(C)C5)(O4)C3C2=O)cc1 (stereo not drawn)	-6	92*	28	-3
CCOc1ccc(C(=O)Nc2cc(S(=O)(=O)Nc3ccccc3Cl)ccc2N2CCOCC2)cc1	1	9	8	97*
COC(=O)c1ccc(C23CC4(C2)[C@H](CN(C)[C@@H]4c2ccccc2)C3c2ccc(Cl)nc2)cc1 (stereo partly drawn)	.	24	.	.
C=CCN=C1NN=C(c2cc(C)n(CC=C)c2C)CS1	1	93*	-13	22
O=c1[nH]c(SCc2ccc([N+](=O)[O-])cc2)nc2[nH]ncc12	-25	28	-20	-5
Cc1cc(S(=O)(=O)NC2CCCCC2)ccc1-n1cnnn1	0	9	-16	-4
CN(C)c1cc(-c2ccc(Cl)cc2Cl)oc(=O)c1Cl	.	52	.	.
Fc1ccc(/C=N/Nc2nc3ccccc3[nH]2)cc1F	0	20	3	90*
Cc1c(N=Nc2c(-c3ccc([N+](=O)[O-])cc3)[nH]n(C(N)=S)c2=O)cccc1[N+](=O)[O-]	-7	106*	23	65*
CCOc1ccc(-n2cc(C(=O)Nc3cccc(C)n3)c3cc(OC)c(OC)cc3c2=O)cc1	.	.	.	3
CC(C)CC(=O)NC(=S)N(Cc1ccccc1)Cc1ccccc1	-16	39	64*	19
O=C(COC(=O)Cn1cnc2ccccc2c1=O)Nc1ccc(Cl)cc1	0	5	7	-8
CCOC(=O)Cn1c(=NC(=O)c2ccc([N+](=O)[O-])s2)sc2ccccc21	-5	81*	65*	80*
CCCN(CC1CC1)C(=O)COC(=O)c1ccc(CNS(=O)(=O)c2ccc(F)c(Cl)c2)cc1	6	40	-4	-6
CCC(C(=O)c1ccccc1)N(C(=O)c1ccccc1Cl)N1C(=O)C2C3C=CC(C3)C2C1=O (stereo not drawn)	5	46	9	27
COc1ccc(CCNC(=O)CCS(=O)(=O)c2cccc3nsnc23)cc1OC	8	78*	12	-6
CSc1sc(C(=O)NC(=O)NCc2ccncc2)c(C)c1-c1ccon1	.	32	.	.
C/C(=N\NC(=S)NC1CCCCC1)c1cccs1	4	-22	71*	25
c1ccc(Nc2nc(-c3ccccn3)cs2)cc1	-2	-99	46	101*
COc1ccc(CCNC(=O)C2CCN(c3nccc(C)n3)CC2)cc1	4	-1	-1	-3
COc1ccc(/C=N/Nc2nc3ccccc3[nH]2)c(OC)c1OC	.	-44	.	.
Cc1ccc(-c2nc(NCc3ccco3)n(C(=O)c3ccco3)n2)cc1	-6	-24	9	-3
Cc1nn(-c2ccccc2)c2sc(C(=O)O)cc12	4	-11	7	-6
CN(C1CCCC1)C1CCN(C(=S)Nc2cc(F)cc(F)c2)CC1	-13	-2	11	77*
Cc1ccc2oc(=O)n(Cc3ccccc3OC(C)C)c2c1	4	84*	29	9
SMILES	Arbovirus anti	CHOP inhibitor	WT yeast gro inh	Lmaj promast
Cc1cc(Cl)c2c(c1)[C@]1(C(=O)N2)[C@@H]2C(=O)N(Cc3ccccc3)C(=O)[C@@H]2[C@@H]2CCCN21	-17	71*	28	47
CCOC(=O)C1=C(C)OC(N)=C(C#N)C1c1cc2c(cc1[N+](=O)[O-])OCO2 (stereo not drawn)	-1	32	-6	21
CCOc1ccc(N2C(=O)CC(Sc3nc(-c4cccs4)cc(C(F)(F)F)c3C#N)C2=O)cc1 (stereo not drawn)	19	18	-43	55*
COc1ccc(CNC(=S)N/N=C/c2ccncc2)cc1	9	28	35	54*
Nc1nonc1-c1nc2ccccc2n1CC(=O)N/N=C\c1ccc(-c2ccc(Cl)cc2)o1	0	60	12	-4
CC(=O)c1ccc(N2CCN(C(=O)c3ccco3)C(C)C2)c(F)c1 (stereo not drawn)	7	9	6	64*
Cc1ccc(C(=O)C2CCN(CC(=O)N3CCN(c4ccc(F)cc4)CC3)CC2)cc1	-3	40	11	89*
Cc1ccc(Cl)cc1N1CCN(C(CC(C)C)c2nnnn2CC2CCCO2)CC1 (stereo not drawn)	-1	37	10	13
O=C(/C=C/c1ccccc1[N+](=O)[O-])NC1CCCC1	1	13	2	-2
CCCN(CCC)CCCNC(=S)Nc1ccc2nc(N3CCN(C)CC3)cc(C)c2c1	-22	-11	-15	65*
O=C(Nc1ccccc1)Nc1ccc2ccccc2c1	.	-6	.	.
CN(C)c1cc[n+](CC(=O)c2ccc(-c3ccccc3)cc2)cc1	8	11	73*	100*
COc1ccc(N2C(=O)CC(NNC(=O)c3cccnc3)C2=O)cc1 (stereo not drawn)	.	-14	.	.
CCCCCOc1ccc(CSC(=N)N)cc1[N+](=O)[O-]	-42	29	77*	100*
Cc1ccc(-c2nc3cccnc3o2)cc1NC(=O)COc1ccc(C(C)(C)C)cc1	1	44	54	3
Cn1c(C(=O)NC2CC2)cc(=O)n(C)c1=O	4	-4	-8	-9
COc1ccc(CCC(=O)Nc2cc(Cl)ccc2N2CCN(C)CC2)cc1	-19	-3	-1	9
O=C(NCCc1c[nH]c2ccccc12)C(=O)NCC1OCCN1S(=O)(=O)c1ccccc1 (stereo not drawn)	-8	9	-3	70*
Cc1cccc(OCC(=O)Nc2ccc(C(=O)c3ccc(C(=O)O)cc3)cc2)c1	-3	-5	6	-7
CC(=O)N1CCN(C(=O)CCC(=O)O)CC1	.	-8	.	.
O=C(Nc1ccc(N2CCCCC2)c(Cl)c1)c1ccc(N2CCOCC2)c([N+](=O)[O-])c1	-26	10	1	93*
CCC(C)NCCOCCOc1ccc(Br)cc1 (stereo not drawn)	-7	-2	0	89*
Cc1cc(C)cc(CC(Cc2nc3ccccc3[nH]2)c2nc3ccccc3[nH]2)c1 (stereo not drawn)	-20	67	7	91*
Cc1ccc(-c2nc(SCC(N)=O)c(C#N)c3c2CCCC3)cc1	4	83*	-6	7
CCN(CC(O)COc1ccc(OCC(O)CN(CC)C2CCCCC2)cc1)C1CCCCC1 (stereo not drawn)	-20	-8	1	100*
SMILES	Arbovirus anti	CHOP inhibitor	WT yeast gro inh	Lmaj promast
Nc1ccccc1Nc1cccc(C(F)(F)F)c1	-7	-26	18	9
CC(C)N(C)CCOC(=O)/C=C/c1ccccc1	1	-10	10	4
CCOC(=O)Cn1nnnc1C(CC)N(Cc1cccs1)Cc1cc2cc(C)ccc2[nH]c1=O (stereo not drawn)	2	-2	-27	95*
Cc1cc(C)c(S(=O)(=O)NCC(=O)NCc2ccccn2)c(C)c1	-1	-1	-8	-2
CCCC(C)C(=O)Nc1nc(C)c(-c2csc(Nc3ccccc3OC)n2)s1 (stereo not drawn)	-20	35	2	96*
O=C(c1ccccc1)c1ccc2nc(-c3ccco3)c(-c3ccco3)nc2c1	-14	72*	24	-7
CCCCOC(=O)Nc1ccc(C(=O)OCCC)cc1	-3	86*	23	9
COc1ccc2c(c1)-c1c(ssc1=S)C(C)(C)N2	-11	43	12	21
COc1ccc(/C=C2/SC(=S)N(n3c(C)ccc3C)C2=O)cc1	0	90*	36	9
O=C(O)/C=C/c1ccccc1[N+](=O)[O-]	.	7	.	.
CS/C(=N/S(=O)(=O)c1ccc(C)cc1)c1ccccc1	8	37	-4	42
Cc1cc(C)c(N2CCN(S(=O)(=O)N3CCCCCC3)CC2)c(C)c1	-11	68	61*	5
